Source: PubChem BioAssay (NCATS)
Several values for one entry are separate records, joined by “and”; a condition that tells them apart may be missing. Equal values may be shown once. Results filed as inconclusive are left out. More than one record can exist for a structure, and the calls need not agree. Activity calls are given as the source filed them. Calls come from the whole dose curve; as a rule, active = well fitted curve in the direction sought with a large enough effect; inconclusive = small, poorly fitted or top-dose-only effect, or another doubt; inactive = no such curve, though single readings can be large; an effect the other way counts as inactive or inconclusive.

Tests used:
[1] = qHTS Assay for Identifying Gametocytocidal Compounds (AID 743244);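 note: actives lower the fluorescent signal which means gametocytes are killed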; conditions: P. falciparum 3D7 stage III-V gametocytes, alamarBlue, 72 h; max response: stronger effect = lower value
How it was run: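 Stage III-V P. falciparum 3D7 gametocytes, 20,000 per well, were exposed to compounds for 72 h at 37C, 5% CO2. AlamarBlue was then added for 24 h and viability was read as fluorescence at Ex 525/Em 598 nm.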

[2] = qHTS assay to identify small molecule inhibitors of chordoma cells - UCH-1 (AID 1259355); conditions: UCH-1 chordoma viability, CellTiter-Glo, 48 h, combination, with auranofin plus four topoisomerase inhibitors; series mostly up to 46.1 µM; note: nearly all actives have a fitted effect of over 55% in size
How it was run: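 Screening used approved and investigational drugs in 15-point titration against 800 seeded cells per well. A fixed combination of auranofin with camptothecin, doxorubicin, rubitecan and topotecan followed compound addition, and growth was scored by CellTiter-Glo after 48hr.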

[3] = qHTS assay to identify small molecule inhibitors of chordoma cells - UCH-2 (AID 1259356); conditions: UCH-2 chordoma viability, CellTiter-Glo ATP luminescence, 48 h; series mostly up to 46.1 µM
[4] = P-glycoprotein substrates identified in KB-8-5-11 adenocarcinoma cell line, qHTS therapeutic library screen (AID 1346987); conditions: KB-8-5-11 (P-gp overexpressing) viability, CellTiter-Glo, 72 h; series mostly up to 44.5 µM; note: nearly all actives have a fitted effect of over 65% in size; note: potency is the fitted concentration of half-maximal effect
How it was run: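 Human cervical adenocarcinoma KB-8-5-11 cells, selected in colchicine to over-express P-gp and assayed without it, were exposed for 72 h to titrated compounds. An ATP-based luminescent viability signal gave AC50.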
% is set by controls: 0 for no effect and ±100 for the full control effect.

CC(C)(C)c1ccc(CN2CCN(C(c3ccccc3)c3ccc(Cl)cc3)CC2)cc1 (configuration not stated)
23.1 µM (active) and inactive: Potency [4]
inactive: max response [1] -2.06% | Potency [2] | Potency [3]

CC(CNC(=O)c1cccnc1)NC(=O)c1cccnc1 (configuration not stated)
inactive: max response [1] -8.6% | Potency [2] | Potency [3] | Potency [4]

CCOC(=O)[C@@H](N)CS
inactive: max response [1] 0.746% | Potency [2] | Potency [3] | Potency [4]

N=C(N)c1ccc(/C=C/c2ccc(C(=N)N)cc2O)cc1
inactive: max response [1] 21.7% | Potency [2] | Potency [3]
active: Potency [4] 18.4 µM

CCC(Cc1c(I)cc(I)c(O)c1I)C(=O)O (configuration not stated)
inactive: max response [1] 11.2% | Potency [2] | Potency [3] | Potency [4]

FCOC(C(F)(F)F)C(F)(F)F
inactive: max response [1] -7.47% | Potency [2] | Potency [3] | Potency [4]

CCCCC(CC)CCC(CC(C)C)OS(=O)(=O)O (configuration not stated)
inactive: max response [1] 17.4% and 3.69% | Potency [2] | Potency [3] | Potency [4]

Nc1ncnc2c1ncn2CCOCP(=O)(O)O
inactive: max response [1] -0.768% | Potency [2] | Potency [3] | Potency [4]

CC(C)C1=CC2=CC[C@@H]3[C@](C)(CCC[C@@]3(C)C(=O)O)[C@H]2CC1
inactive: max response [1] -5.77% | Potency [2] | Potency [3] | Potency [4]

CC(C)[C@@H]1CC[C@@H](C)C[C@H]1OC(=O)c1ccccc1O
inactive: max response [1] 9.93% | Potency [2] | Potency [3] | Potency [4]

Cc1ncc(C[n+]2csc(CCO)c2C)c(N)n1
inactive: max response [1] 2.57% | Potency [2] | Potency [3] | Potency [4]

NC(=O)CC[C@@H]1NC(=O)[C@H](Cc2ccccc2)NC(=O)[C@H](Cc2ccc(O)cc2)NC(=O)[C@@H](N)CSSC[C@@H](C(=O)N2CCC[C@H]2C(=O)N[C@@H](CCCN=C(N)N)C(=O)NCC(N)=O)NC(=O)[C@H](CC(N)=O)NC1=O
inactive: max response [1] -1.4% and -14.5% | Potency [2] | Potency [3] | Potency [4]

Cc1ncc(COP(=O)(O)O)c(CN)c1O
inactive: max response [1] -10.8% | Potency [2] | Potency [3] | Potency [4]

CC(C)[C@H](N)C(=O)OCC(CO)OCn1cnc2c(=O)[nH]c(N)nc21 (some centres not stated)
inactive: max response [1] -1.87% | Potency [2] | Potency [3] | Potency [4]

CN1CCc2c(c3ccccc3n2Cc2ccccc2)C1
inactive: max response [1] 9.99% | Potency [2] | Potency [3] | Potency [4]

Nc1nc(/C(=C/CC(=O)O)C(=O)N[C@@H]2C(=O)N3C(C(=O)O)=CCS[C@H]23)cs1
inactive: max response [1] -2.9% | Potency [2] | Potency [3] | Potency [4]

COc1ccc(/C=N/NC(=O)c2ccncc2)c(C(=O)O)c1OC
inactive: max response [1] 9% | Potency [2] | Potency [3] | Potency [4]

CCCCCCCCCCCC(=O)OC[C@@H](O)C1OC[C@H](O)[C@H]1O (some centres not stated)
inactive: max response [1] -8.97% | Potency [2] | Potency [3] | Potency [4]

O=C(O)CC/C=C\CC[C@@H]1[C@@H](N2CCCCC2)[C@@H](O)C[C@@H]1OCc1ccc(-c2ccccc2)cc1
inactive: max response [1] -9.09% | Potency [2] | Potency [3] | Potency [4]

C=N[C@@H](C(=O)N[C@@H]1C(=O)N2[C@@H]1SC(C)(C)[C@@H]2C(=O)O)c1ccccc1
inactive: max response [1] -0.476% | Potency [2] | Potency [3] | Potency [4]

[O]=[Bi][O]C(=O)[O][Bi]=[O]
inactive: max response [1] -0.353% | Potency [2] | Potency [3] | Potency [4]

FC(F)(F)C(F)(F)C(F)(F)C(F)(F)C(F)(F)F
inactive: max response [1] -2.45% | Potency [2] | Potency [3] | Potency [4]

C=CCOc1ccc(CC(=O)O)cc1Cl
inactive: max response [1] 22.7% | Potency [2] | Potency [3] | Potency [4]

C=C1[C@@H]2CC[C@@H](C2)C1(C)C
inactive: max response [1] -12.4% | Potency [2] | Potency [3] | Potency [4]

COC(=O)CC[C@H](N)C(=O)O
inactive: max response [1] -4.69% | Potency [2] | Potency [3] | Potency [4]

CNCC(=O)N[C@@H](CCCN=C(N)N)C(=O)N[C@H](C(=O)N[C@@H](Cc1ccc(O)cc1)C(=O)N[C@H](C(=O)N[C@@H](Cc1cnc[nH]1)C(=O)N1CCC[C@H]1C(=O)N[C@@H](C)C(=O)O)C(C)C)C(C)C
inactive: max response [1] 5.17% | Potency [2] | Potency [3] | Potency [4]

O=C(CCCN1CCN2CCCC2C1)c1ccc(F)cc1 (configuration not stated)
inactive: max response [1] 7.46% | Potency [2] | Potency [3] | Potency [4]

O[C@@H]([C@H](O)[C@H](O)CBr)[C@H](O)CBr
inactive: max response [1] -5.26% | Potency [2] | Potency [3] | Potency [4]
